A number with no mark means an inactive call. No rule for the calls is given here.

This passage reports inhibition results from PubChem BioAssay.

Pantothenate synthetase (Mycobacterium tuberculosis (strain ATCC 25618 / H37Rv)), sequence (P9WIL5 whole entry, looked up): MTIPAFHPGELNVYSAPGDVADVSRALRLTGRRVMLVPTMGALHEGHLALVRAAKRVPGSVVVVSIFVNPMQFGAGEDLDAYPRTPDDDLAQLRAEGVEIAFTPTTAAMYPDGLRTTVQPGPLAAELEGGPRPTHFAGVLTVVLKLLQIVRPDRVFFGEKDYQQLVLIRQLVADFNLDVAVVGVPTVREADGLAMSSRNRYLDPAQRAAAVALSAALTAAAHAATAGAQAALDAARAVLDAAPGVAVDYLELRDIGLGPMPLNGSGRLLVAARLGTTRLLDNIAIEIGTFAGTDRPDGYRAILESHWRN

The assay addresses Pantothenate synthetase (Mycobacterium tuberculosis (strain ATCC 25618 / H37Rv)) (UniProt P9WIL5). Nature of the assay: Recombinant Mtb pantothenate synthetase (PanC) inhibitors, coupled enzyme, confirmatory (AID 375).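 Also: 0% = full reaction with vehicle and 100% = no enzyme background.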 To be noted: coupled enzyme assay; at 10 µM, stronger effect = higher value.
Take `O=C(Cn1nc(Cc2cccnc2)c2ccccc2c1=O)NCC1CCCO1` (stereo not given): the inhibition was 0%. The value for `COc1ccc(-c2nc(C#N)c(NCCCN(C)C)o2)cc1OC` was 0%; that for `Cc1ccc(-c2nnc3ccc(SCC(=O)NCc4ccco4)nn23)cc1` was 0%.

Regarding `Nc1nc(F)nc2c1ncn2[C@@H]1O[C@H](CO)[C@@H](O)[C@@H]1O`, the inhibition was 0%. The value for `CCC(=O)OCCn1c(=O)c2cc3c(=O)n(CCOC(=O)CC)c(=O)c3cc2c1=O` was 0%; that for `Cc1nnc(NC(=O)CCC(=O)N2CCC(C)CC2)s1` was 0%; that for `O=C(NCC(=O)N(c1cccnc1)C(C(=O)NC1CCCCC1)c1cccnc1)c1ccco1` (stereo not given) was 0%. The value for `CCCCc1ccc(NC(=O)C2CCCO2)cc1` (stereo not given) was 0%; that for `O=C(Nc1ccc(N2CCCCC2)cc1)c1ccc(F)cc1` was 0%. Under `Cc1nnc(SCC(=O)NCCN2C(=O)CSC2=O)s1` stands 7%. Turning to `CCCCOc1cccc(NC(=O)CSc2nccn2C)c1`, the inhibition is 2%.

For the compound `CCCCNC(=O)CSc1nc2ccc(N3CCOCC3)cc2c(=O)n1CCc1ccccc1`, the inhibition is 15%. Turning to `CCOC(=O)N1CCN(S(=O)(=O)c2ccc(Br)s2)CC1`, the inhibition is 11%. Under `N#CCc1ccc(NC(=O)Nc2cccc(Cl)c2)cc1` stands 0%.

Take `CC(=O)NC(CCS(C)(=O)=O)C(=O)Nc1cccc(C)c1` (stereo not given): the inhibition was 3%. Under `O=C1CC(c2ccco2)=Nc2ccccc2N1` stands 6%. The value for `O=C1c2ccccc2C(=O)N1Cc1nc2ccccc2c(=O)n1CCN1CCOCC1` was 1%; that for `O=c1[nH]c(N2CCCCC2)nc2c1CCCC2` was 0%.

For `O=S1(=O)CC(N2CCCCC2)C(N2CCCCC2)C1` (stereo not given), the inhibition was 6%. Under `CCOc1ccc(C(=O)OCc2nnc(-c3cccs3)o2)cc1OC` stands 0%. The value for `Cn1c(=O)c2c(ncn2CC(O)CNc2ccc(Cl)cc2)n(C)c1=O` (stereo not given) was 0%. The value for `N=c1c(C(=O)NCc2ccc3c(c2)OCO3)cc2c(=O)n3ccccc3nc2n1Cc1cccnc1` was 2%; that for `CC1Cc2ccccc2N1C(=O)CSc1nnc2n1C(C)(C)Cc1ccccc1-2` (stereo not given) was 0%. `CC(C)c1nnc(NC(=O)C2CCCCC2)s1`: the inhibition was 1%.

As for `Cn1c(=O)c(NC(=O)c2ccccc2)c2n(c1=S)CCCCC2`, the inhibition was 0%. Under `COc1ccccc1C1C(C#N)=C(N)Oc2cc(C)n(Cc3ccccn3)c(=O)c21` (stereo not given) stands 1%.

As to `O=C1CN(C(=O)COC(=O)c2ccccc2NC(=O)c2ccco2)c2ccccc2N1`, the inhibition is 0%.

With `COc1ccc(N=c2scc(-c3ccc(S(=O)(=O)N4CCOCC4)cc3)n2CCCO)cc1`, the inhibition is 0%. The value for `Cc1cccc(C)c1NC(=O)C1CCCCN1C` (stereo not given) was 0%; that for `Cc1cc(C)n(CC(=O)NC2CCCCC2)n1` was 0%. Under `CCOc1ccc(N2CC(C(=O)NCCc3ccc(OC)c(OC)c3)CC2=O)cc1` (stereo not given) stands 0%.

As for `COc1cc(C(=O)Nc2ccc3c(c2)C(=O)N(CCC(=O)O)C3=O)cc(OC)c1OC`, the inhibition was 0%.

For `Cc1nc2ccccn2c1P(=O)(N1CCCCC1)N1CCCCC1`, the inhibition is 4%. Under `CCOc1ccc2[nH]c(C)cc(=O)c2c1` stands 0%.

With `COc1cccc(-c2nc(CSCC(=O)N3CCc4ccccc43)c(C)o2)c1`, the inhibition is 0%. As to `CSc1c(C#N)c(N)c(C#N)c2c1COC(C)(C)C2`, the inhibition was 0%.

Regarding `COc1ccc(NC(=O)Nc2ccc(C)cc2OC(F)F)cc1OC`, the inhibition was 3%. The value for `CC1(C)CC(=O)C(C=NCCO)=C(O)C1` was 0%; that for `Cc1ccccc1OCc1nnc(SCC(=O)NCc2ccccc2)n1C` was 0%. `COC(=O)c1cc(S(=O)(=O)N2CCOCC2)c(N2CCOCC2)cc1N1CCOCC1`: the inhibition is 2%.
